# Results: PubChem BioAssay (NCI)
# This is part of a sample that, as a whole, favours compounds with a hit. Of some 83,000 tested, about 20% had one in any assay.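 How to read the values: 0–100, growth inhibition (40 = 60% inhibited); 0, no net growth; -100 to 0, cell death (-40 = 40% of starting cells died; -100 = all dead).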 A number with no mark means an inactive call. The source made the active and inactive calls.
# Test system: HT29 colon
# Assay: NCI-60 one-dose screen, 48 h (100 = growth as untreated, 0 = no growth, -100 = all killed)
# Conditions: 10 µM unless noted
# Experimental: Growth inhibition of the HT29 human tumor cell line is measured as a screen for anti-cancer activity. Cells are grown in 96 well plates and exposed to the test compound for 48 hours. Compounds are tested at a single concentration, which is 10^-5 M for most compounds. The reported endpoint is percent growth (GI% or GIPRCNT), where numbers from 0 - 100% represent growth inhibition, and numbers from -100% - 0 represent cell death. For example, a value of 40 represents 60% growth inhibition. A value of 0 means no net growth occurred over the course of the experiment. A value of -40 indicates 40% of cells at the beginning of the experiment died by the end of the experiment. A value of -100 means all cells are dead at the end of the experiment.
# NCI-60 Human Tumor Cell Lines Screen was performed using the standard one-dose NCI protocol, which is described in more detail at https://dtp.cancer.gov/discovery_development/nci-60/default.htm.
# Compounds with GIPRCNT values below 10 were considered active. Activity score was based on GIPRCNT using the following formula: […]
# Score is 0 for GIPRCNT values of 100 or above, 50 for GIPRCNT values of 0, and 100 for GIPRCNT values of -100.
row,SMILES,growth
1,Oc1ccc(CSc2nnc(-c3ccccc3)o2)c2cccnc12,88.8%
2,Cc1cn(-c2cc(NC(=O)c3cncc(C#Cc4cnc5ccc(OCCCS(C)(=O)=O)nn45)c3)cc(C(F)(F)F)c2)cn1,16.1%
3,COc1cc(/C=N/n2cnc3oc(-c4ccccc4)cc3c2=N)cc(CN2CCCCC2)c1O,-14.1% (active)
4,O=C(COc1ccc(C2SCC(=O)N2c2ccc(F)cc2)cc1)c1ccccc1 (stereo not given),109%
5,NS(=O)(=O)c1ccc(Nc2nc(N/N=C/c3ccc(F)cc3)nc(Nc3ccccc3)n2)cc1,4.73% (active)
6,C#CCOc1ccc(/C=N/Nc2nc(-c3cc4cc(Br)cc(Br)c4oc3=O)cs2)cc1,104%
7,O=C1c2cc(Br)ccc2-n2c1nc1cc(Br)ccc1c2=O,74.3%
8,Cc1ccc(NC(=O)N[C@@H](Cc2cc(F)cc(F)c2)C(=O)NC2C(=O)N3CCC[C@H]3C(=O)N3CCCC[C@H]3C(=O)N[C@@H](C)C(=O)N3C[C@H](C)C[C@H]3C(=O)O[C@H]2C)c(F)c1 (stereo not given in full),26.5%
9,O=C(Nc1ccccc1)Nc1nc2ccc([N+](=O)[O-])cc2s1,9.17% (active)
10,CC(C)(C)OC(=O)N1CCN(S(=O)(=O)/N=C2\NC(=O)NC2=C(Cl)Cl)CC1,106%
11,COc1ccc2c(c1)oc1c3[nH]c4ccccc4c3c3c(c21)C(=O)N(O)C3=O,38.3%
12,Cc1ccc(-c2csc(N/N=C/c3nc4ccccc4n3C3CC3)n2)cc1,92.2%
13,Cc1ccc(NC(=O)c2cccc(CN3CCN(C)CC3)c2)cc1Oc1ccc(-c2[nH]nc3ncnc(N)c23)cc1,5.69% (active)
14,CCCCCCNC(=O)Oc1ccc(/C(=C(\C)c2ccc(Cl)cc2)c2ccc(OCCN(C)C)cc2)cc1,5.99% (active)
15,COc1ccc(Cn2cc3c(c2-c2cc(OC)c(OC)c(OC)c2)CCCc2cnoc2-3)cc1,14.7%
16,CCOc1ccc2nc(NC(=O)Nc3ccccc3C)sc2c1,14.9%
17,COc1ccc(/C=N/Nc2nc(N/N=C/c3ccc(OC)cc3O)nc(N3CCOCC3)n2)c(O)c1,56.4%
18,COc1ccc(-c2ccnc3c(C#N)c(Nc4ccccc4)nn23)cc1OC,90%
19,CC1(C)CC[C@]2(C(=O)N3CCCN(CC#N)CC3)CC[C@]3(C)C(=CC[C@@H]4[C@@]5(C)CC[C@H](O)C(C)(C)[C@@H]5CC[C@]43C)[C@H]2C1,34.7%
20,Oc1ccc(CSc2nnc(-c3ccccc3)n2-c2ccccc2)c2cccnc12,52.4%

row,SMILES,growth
1,NC(=O)N1N=C(c2cc3ccccc3oc2=O)CC1c1cn(-c2ccccc2)nc1-c1ccc(Cl)cc1 (stereo not given),35.9%
2,Clc1ccc(-c2nc3ccc(/C(=N\N=C\c4ccccc4)c4ccccc4)cc3[nH]2)cc1,71.7%
3,COc1ccc([C@H]2[C@H](O)C(=O)N2c2cc(OC)c(OC)c(OC)c2)cc1O,-18.4% (active)
4,COc1ccc(/C(C)=C(\c2ccc(Cl)cc2)c2ccc(OCCN)cc2)cc1,0.975% (active)
5,O=C1CC2(CCOCC2)Oc2ncccc21,49.8%
6,C(=C(\C1=NCCN1)n1cnc2ccccc21)/c1ccc2ccccc2c1,91.7%
7,C#C[C@]1(O)CC[C@H]2[C@@H]3CC=C4c5sc(Nc6cc(Cl)ccn6)nc5CC[C@]4(C)[C@H]3CC[C@@]21C,21.4%
8,Nc1nc(-c2cccc([N+](=O)[O-])c2)c(N=Nc2ccccc2[N+](=O)[O-])s1,80.2%
9,CC(=O)c1ccc(NC(=O)COc2ccc(C3SCC(=O)N3c3ccc(Br)cc3)cc2)cc1 (stereo not given),107%
10,CCN(CC)CCN1C(=O)c2c(c3c4cccnc4[nH]c3c3ccc4ccccc4c23)C1=O,66.7%
11,O=C(/C=C1\C=CN(CCCCCCF)c2ccccc21)n1ccc2ccccc21,98.3%
12,Oc1ccc(CSc2nnc(-c3ccc(Br)cc3)o2)c2cccnc12,111%
13,O=C(Cn1cc(CN2C(=O)c3ccc([N+](=O)[O-])cc3C2=O)nn1)Nc1ccccc1Br,112%
14,COc1ccc(Cn2cc3c(c2-c2ccccc2)CCCc2cnoc2-3)cc1[N+](=O)[O-],40.8%
15,O=S(=O)(NCCCNc1nccc(-n2cnc3ccccc32)n1)c1ccc(F)cc1,92.8%
16,CS(=O)(=O)c1ccc2c(c1)c1c(n2C(=O)c2ccc(Cl)cc2)CCCC1,5.05% (active)
17,Clc1ccccc1/C=C/c1nn2c(-c3ccncc3)nnc2s1,111%
18,Cc1cn(-c2cc(NC(=O)c3cncc(C#Cc4cnc5ccc(O[C@@H]6CCOC6)nn45)c3)cc(C(F)(F)F)c2)cn1,-14% (active)
19,COc1ccc(OC)c([C@H]2c3[nH]c4ccccc4c3C[C@H]3C(=O)N(CCCCCCC(=O)NO)CC(=O)N23)c1,87.6%
20,CC1COc2c(N3CCN(C)CC3)c(F)cc3c(=O)c(C(=O)N/N=C/c4cc[nH]c4)cn1c23 (stereo not given),14.6%
